Experimental data from PubChem BioAssay (Tox21).
Results filed as inconclusive are left out. A call without a number means that no potency is given here. Active and inactive are the calls of the source. The call rests on the fitted dose curve.

Molecular target: 5-hydroxytryptamine receptor 2A (Homo sapiens) (UniProt P28223)
Test: 5-hydroxytryptamine receptor 2A (HTR2A) small molecule agonists, cell-based qHTS assay (AID 1963587); further: nearly all actives have a fitted effect of over 30% in size
Settings: HTR2A-CHO cells, calcium flux fluorescence, agonist mode; series mostly up to 76.8 µM
Excerpt: National Center for Advancing Translational Sciences [NCATS]
Division of Preclinical Innovation [DPI]
U.S. Environmental Protection Agency [EPA]
National Institutes of Environmental Health Sciences [NIEHS]
National Toxicology Program [NTP]
U.S. Food and Drug Administration [FDA]
The HTR2A receptor is a subtype of the 5-HT2 receptor that belongs to the serotonin receptor family and is a G protein-coupled receptor (GPCR). The HTR2A-CHO cell line stably expressing human 5-hydroxytryptamine receptor 2A (HTR2A) can be used for screening agonists of interactions between 5-HT2 and its ligands. The HTR2A-CHO calcium flux assay is a homogeneous fluorescence-based assay for detecting the intracellular calcium level using FDSS kinetic plate reader system.
HTR2A-CHO cells were dispensed at 2000 cells/3uL/well in 1536-well black-clear bottom plates using a Multidrop Dispenser. After the assay plates were incubated at a 37 C/5% CO2 incubator for 18 h, 3 uL of Dye Loading Buffer was transferred to the assay plate by a Flying Reagent Dispenser. The assay plates were incubated at 37 C for 1h. For agonist mode, 23 nL of compounds dissolved in DMSO, positive controls or DMSO only was transferred to the assay plate by a pin tool. The fluorescence intensity in the plates was measured using FDSS 7000EX kinetic plate reader for 2 min at 1 sec intervals.

5-hydroxytryptamine receptor 2A (Homo sapiens), sequence (P28223 whole entry, looked up): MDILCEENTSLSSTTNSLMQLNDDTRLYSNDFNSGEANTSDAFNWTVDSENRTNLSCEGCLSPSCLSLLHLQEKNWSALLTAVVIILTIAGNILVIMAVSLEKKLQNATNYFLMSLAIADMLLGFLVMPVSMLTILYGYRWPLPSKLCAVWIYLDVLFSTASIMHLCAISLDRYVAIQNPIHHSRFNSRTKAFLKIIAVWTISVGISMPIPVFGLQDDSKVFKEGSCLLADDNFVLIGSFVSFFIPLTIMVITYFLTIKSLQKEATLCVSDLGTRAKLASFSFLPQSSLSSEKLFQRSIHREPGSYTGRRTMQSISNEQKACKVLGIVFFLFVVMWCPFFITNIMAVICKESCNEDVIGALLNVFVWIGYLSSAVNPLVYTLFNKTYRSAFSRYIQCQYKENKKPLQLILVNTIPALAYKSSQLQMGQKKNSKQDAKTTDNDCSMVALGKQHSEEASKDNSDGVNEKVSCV

Compound | Potency
CC(Cl)(Cl)C(=O)O | inactive
CC(C)(c1ccc(OCC2CO2)cc1)c1ccc(OCC2CO2)cc1 (stereo not given) | inactive
CCOP(=O)(OCC)SCCSCC | inactive
CN1C(=O)CCS(=O)(=O)C1c1ccc(Cl)cc1 (stereo not given) | inactive
[CH3][Sn]([Cl])([Cl])[Cl] | inactive
O=C(O)c1nn(Cc2ccc(Cl)cc2Cl)c2ccccc12 | inactive
CCc1ccccc1C | inactive
CCOC(=O)c1cncn1C(C)c1ccccc1 (stereo not given) | inactive
[O-][Cl+2]([O-])O | inactive
Cc1cc(Cl)ccc1N=CN(C)C | inactive
C=CC(C)=O | inactive
C=C(C)C(=O)OCC1CO1 (stereo not given) | inactive
Nc1ccc2ccccc2c1 | inactive
O=C(NCNC(=O)NC1C(=O)NC(=O)N1CO)NC1C(=O)NC(=O)N1CO (stereo not given) | inactive
CCOP(OCC)OCC | inactive
C=CC(=O)OC(C)(C)C | inactive
Cn1c(N)nc2c3cccnc3ccc21 | inactive
O=C(O)C(Cl)Br (stereo not given) | inactive
COP(=S)(OC)Oc1ccc(SC)c(C)c1 | inactive
CCCC[n+]1cccc(C)c1 | inactive

Compound | Potency
CC(O)CN(CC(C)O)CC(C)O (stereo not given) | inactive
NC(=O)OCCCc1ccccc1 | inactive
O=c1ccc(=O)[nH][nH]1 | inactive
CC(Cl)Cl | inactive
Cc1cc(Cl)ccc1OC(C)C(=O)O (stereo not given) | inactive
COc1cc(N)c(Cl)cc1C(=O)NC1CN2CCC1CC2 (stereo not given) | inactive
CC1(C)C(C=C(Cl)Cl)C1C(=O)OC(C#N)c1cccc(Oc2ccccc2)c1 (stereo not given) | inactive
CCN(CC)CCO | inactive
C[C@]12CCC(=O)C(O)=C1CC[C@@H]1[C@@H]2CC[C@]2(C)C(=O)CC[C@@H]12 | inactive
CC(C)(O)C(Cl)(Cl)Cl | inactive
O=C(CCN1CC1)OCC(CO)(COC(=O)CCN1CC1)COC(=O)CCN1CC1 | inactive
COP(=O)(NC(C)=O)SC (stereo not given) | inactive
CCOP(=S)(OCC)Oc1ccc([N+](=O)[O-])cc1 | inactive
CCN(C)N=O | inactive
O=P(O)(O)CN(CP(=O)(O)O)CP(=O)(O)O | inactive
O=C1CCCN1 | inactive
C=C(C)[C@@H]1CC=C(C=O)CC1 | inactive
N#CC(c1ccccc1)c1ccccc1 | inactive
N#Cc1ccccc1N | inactive
ClCCN1CCCC1 | inactive
